# Assay results as given in ChEMBL document CHEMBL3433997, “St. Jude Leishmania screening dataset” (2016).
# Legend:
# Format in all cases: functional
# [1] = target: Solute carrier family 2, facilitated glucose transporter member 1 (Homo sapiens) (UniProt P11166); assay: ST_JUDE_LEISH: Cytotoxicity at 2uM final concentration against transgenic Leishmania Mexicana promastigotes LmGLUT1 that are glucose transport deficient and complemented with the human glucose transporter GLUT1. Activity is measured by DNA content using SYBR green in vitro
# [2] = target: Hexose transporter 1 (Plasmodium falciparum) (UniProt O97467); assay: ST_JUDE_LEISH: Cytotoxicity at 2uM final concentration against transgenic Leishmania Mexicana promastigotes LmPfHT that are glucose transport deficient and complemented with the Plasmodium falciparum hexose transporter. Activity is measured by DNA content using SYBR green in vitro
# [3] = target: Glucose transporter (Leishmania mexicana) (UniProt O61059); assay: ST_JUDE_LEISH: Cytotoxicity at 2uM final concentration against transgenic Leishmania Mexicana promastigotes LmGT2 that are glucose transport deficient and complemented with the L. Mexicana glucose transporter 2. Activity is measured by DNA content using SYBR green in vitro
# Sequence of Solute carrier family 2, facilitated glucose transporter member 1 (Homo sapiens) (P11166 whole entry): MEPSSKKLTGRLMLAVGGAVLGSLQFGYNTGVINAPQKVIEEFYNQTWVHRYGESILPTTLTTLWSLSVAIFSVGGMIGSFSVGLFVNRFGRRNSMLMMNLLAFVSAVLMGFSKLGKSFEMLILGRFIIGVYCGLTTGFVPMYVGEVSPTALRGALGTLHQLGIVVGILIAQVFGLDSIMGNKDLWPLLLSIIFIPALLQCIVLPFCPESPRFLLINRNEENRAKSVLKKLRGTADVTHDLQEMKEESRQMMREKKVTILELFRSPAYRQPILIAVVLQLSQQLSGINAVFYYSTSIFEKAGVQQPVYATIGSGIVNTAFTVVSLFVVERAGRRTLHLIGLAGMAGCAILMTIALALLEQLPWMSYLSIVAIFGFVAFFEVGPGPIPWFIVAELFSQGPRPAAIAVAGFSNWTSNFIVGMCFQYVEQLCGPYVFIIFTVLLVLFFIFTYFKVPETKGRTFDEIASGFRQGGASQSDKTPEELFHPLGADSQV
Structure (SMILES),inhibition [1],inhibition [2],inhibition [3]
CCOC(=O)c1cc(C(=O)NCCCCN2CCC(c3ccc4c(c3OC)CCCC4)CC2)ccc1-c1ccc(C(F)(F)F)cc1,-2.37%,4.37%,1.36%
Nc1nc2c(ncn2OC[C@H]2COP(=O)(O)CO2)c(=O)[nH]1,-2.05%,0.55%,-1.54%
CN(C)CCOc1cc(NC(=O)Nc2ccc(-c3ccccc3)cc2)ccc1I,12.5%,12.7%,12.6%
CC(C)C[C@@H]1C(=O)N[C@H](C2Cc3ccccc3C2)C(=O)N1[C@@H](C(=O)O)c1ccc(F)cc1F,1.91%,2.13%,0.39%
CN(C)CC(=O)Nc1ccc(Nc2nccc(NCC(O)c3ccccc3)n2)cc1 (centres undefined),1.63%,2.79%,0.21%
Cc1ccc2[nH]c(C)cc(=NN=Cc3ccc(Cl)cc3)c2c1,-0.11%,0.61%,-1.26%
O=C(CN1CCN(C(=O)c2ccco2)CC1)Nc1ccccc1Br,-1.39%,-1.64%,-3.97%
CC(=O)Nc1ccc(-c2nc3ccc(-c4nc5ccc(NC(C)=O)cc5[nH]4)cc3[nH]2)cc1,5.99%,3.79%,5.3%
Cc1cccc2nc(-c3cccc(-c4ccc(NC(=O)C(C)CN(C)C)cc4)c3)[nH]c12 (centres undefined),-2.74%,0.04%,-1.14%
O=S(=O)(NCCN1CCCC1)c1ccc(-c2ccc(CNCc3ccsc3)cc2)cc1F,8.07%,1.33%,-0.2%
CCCNCc1ccc(-c2ccc(CN(Cc3cccs3)C(=O)C3CCN(C)CC3)cc2)nc1,2.14%,0.83%,-0.89%
O=C(CCc1cccnc1)Nc1cccc(-c2ccc(-c3nc4cc(C(F)(F)F)ccc4[nH]3)cc2)c1,9.2%,7.53%,6.85%
COc1ccc2nc3cc(Cl)ccc3c(Nc3ccc(C(=O)O)cc3)c2c1,5.95%,-1.31%,0.06%
